The whole screen tested about 330,000 compounds, of which about 2,800 (0.85%) were called active. This excerpt belongs to a sample that is enriched for actives. Unmarked numbers belong to inactive results.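 The calls were made as follows: active = mean inhibition across replicates of 60% or more, whatever share of single replicates reaches that level; inconclusive = some that reach 60%, reason not given; inactive = mean inhibition across replicates below 60%.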

By inhibition is commonly meant the change of the read-out against control, counted positive when it falls.

A short description of this assay: inhibitors of MITF-dependent TRPM1 promoter reporter, primary screen, cell-based, SK-MEL-5, single point, luciferase (AID 488899). The note with it: SK-MEL-5 TRPM1 promoter luciferase, 24 h; at 12.5 µM; stronger effect = higher value.
As for `CC(C)CN1CC(C)C(=O)N(c2ccccc2)C1=S` (centres undefined), the inhibition is -5.49%.
In the case of `O=c1ccn([C@@H]2O[C@H](CNS(=O)(=O)c3cc4ccccc4s3)[C@@H](O)[C@H]2O)c(=O)[nH]1`, the inhibition was -0.592%.
As for `FC(F)(F)c1cccc(Cc2noc(CN3CCC(N4CCCCC4)CC3)n2)c1`, the inhibition was 1.26%.
The same measure for `O=C(OC12CC3CC(CC(C3)C1)C2)c1ccc(NCc2cc(O)ccc2O)cc1`: 66.6% (active); for `Cn1c(=O)n(C)c2cc(S(=O)(=O)N3CCCc4ccccc43)ccc21`: 0.873%; for `O=C(O[C@@H]1[C@H](Cc2ccccc2)NS(=O)(=O)[C@H]2C[C@@H]3C=C[C@]12O3)c1ccccc1Br`: -5.01%.
`Brc1ccc2ncnc(NCc3cccnc3)c2c1`: the inhibition is -1.36%.
For `CCC1=Nc2cc(C(=O)NCCN3CCCC3)ccc2Sc2ccc(C)cc21`, the inhibition was -15.3%.
On to `O=c1[nH]c(=S)[nH]c(O)c1/C=C1\C=Nc2ccccc21`, for which the inhibition is 65.4% (active).
Turning to `O=C(CCl)Nc1cccc(CP(=O)(c2ccccc2)c2ccccc2)c1`, the inhibition is 5.96%.
For `O=[N+]([O-])c1cc2ccccc2nc1-c1ccccc1`, the inhibition is -2.83%.
The same measure for `Cc1ccsc1C(=O)OCC(=O)c1cc(C)n(CC2CCCO2)c1C` (centres undefined): 68% (active); for `CCCCN1CC(COCc2ccccc2)OCCS1(=O)=O` (centres undefined): 6.74%.
Consider `COc1ccc(C2=NN(c3nc4ccccc4s3)C(=O)C2)cc1`, for which the inhibition was 19.7%.
Consider `CC(=O)Nc1ccc(Nc2c3ccccc3nc3ccccc23)cc1`, for which the inhibition was 62.4% (active).
The same measure for `COc1ccc(CNCCCn2cnc3c(OCc4ccccc4)ncnc32)cc1`: -4.78%; for `Cc1cccc(CS(=O)(=O)c2ncc(Cl)c(C(=O)Nc3ccc(F)cc3)n2)c1`: 41%; for `NC(=O)C1CCN(C(=O)c2cc(S(=O)(=O)N3CCN(c4ccccc4)CC3)ccc2Cl)CC1`: 4.66%.
Consider `CCC(C)Cn1c(O)cc2nn(-c3nc4ccccc4s3)c(=O)c-2c1C` (centres undefined), for which the inhibition was 89% (active).
Consider `COCCN1C(=O)C(=O)/C(=C(/O)c2ccc(S(=O)(=O)N3CCOCC3)cc2)C1c1ccc(OC)c(OC)c1` (centres undefined), for which the inhibition is 2.98%.
The same measure for `Cc1cc(C(=O)N/N=C/c2ccccn2)c2ccccc2n1`: -2.21%; for `O=C(O)c1cc(S(=O)(=O)N(Cc2ccccc2)c2cccc(C(F)(F)F)c2)ccc1Cl`: 11.3%; for `Cc1ccc(CN2CC(C(=O)N3CCN(S(=O)(=O)c4ccccc4)CC3)CC2=O)cc1` (centres undefined): -1.06%.
In the case of `CC(=NCc1ccco1)c1c(C(F)(F)F)[nH]n(-c2nc3ccccc3s2)c1=O`, the inhibition was -61.7%.
